# Compound activity: PubChem, National Center for Advancing Translational Sciences (NCATS)
# Compounds with a hit are over-represented: about 7.4% of the library has one in this group of screens.
# ELG1 genotox: inducers of genotoxicity in HEK293T ELG1-luciferase cells | Potency, µM (series often up to 46 µM), without a hit: at the highest dose activity change, positive = activation, usual class: activators | AID 504466 | 330,000 tested, 1.3% active | HEK293T ELG1-luciferase reporter, luminescence, 16 h; further: % of control where 0% means no effect; nearly all actives have a fitted effect of over 60% in size
#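 Screening used a luciferase reporter fused to human ELG1 in HEK293T cells. Luminescence was read on a CCD plate imager after 16 hr exposure and 30 min ONE-Glo incubation.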
# FLuc modulator: inhibits or activates purified firefly luciferase, miR-21 counter-screen; 360,000 tested, 6.9% active; purified FLuc, Km substrates, luminescence inhibition; P08659; Potency, µM (highest dose often 57.5 µM), without a hit: at the top dose activity change, negative = inhibition, hits mostly inhibitors; AID 588342;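 further: plate controls were vehicle for no effect and reference inhibitor for full effect; nearly all actives have a fitted effect of over 55% in size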
# Target sequence (P08659 whole entry, looked up): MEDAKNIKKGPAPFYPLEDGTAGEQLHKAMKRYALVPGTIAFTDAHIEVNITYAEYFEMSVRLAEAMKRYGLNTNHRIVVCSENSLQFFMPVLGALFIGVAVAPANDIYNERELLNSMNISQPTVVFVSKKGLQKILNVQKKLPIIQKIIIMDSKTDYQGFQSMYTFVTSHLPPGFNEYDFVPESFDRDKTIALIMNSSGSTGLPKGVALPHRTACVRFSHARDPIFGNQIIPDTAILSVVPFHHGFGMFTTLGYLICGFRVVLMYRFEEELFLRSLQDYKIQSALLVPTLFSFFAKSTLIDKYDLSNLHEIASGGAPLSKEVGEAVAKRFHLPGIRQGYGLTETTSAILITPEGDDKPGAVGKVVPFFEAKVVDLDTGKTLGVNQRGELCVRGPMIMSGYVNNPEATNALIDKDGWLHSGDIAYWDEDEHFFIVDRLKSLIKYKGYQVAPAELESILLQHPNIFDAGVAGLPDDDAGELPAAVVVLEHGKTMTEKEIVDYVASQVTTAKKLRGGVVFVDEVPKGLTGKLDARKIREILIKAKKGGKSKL
#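 Purified P. pyralis luciferase (10nM final) with 10uM D-luciferin and 10uM ATP (Km levels) in 50mM Tris acetate pH 7.5, 10mM Mg acetate, 0.01% Tween-20, 0.05% BSA; qHTS 6-point titration, ~60 µM downward; luminescence read.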
# SMN2 splice enh: enhancers of SMN2 splice variant expression. HEK293 SMN2-luciferase splicing reporter, luminescence, 30-36 h. Potency, µM (top dose mostly 46.1 µM), inactives show at the highest dose activity change, positive = activation, hits mostly activators. 210,000 tested, 2.8% active; further: % of control where 0% means no effect; nearly all actives have a fitted effect of over 55% in size
#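 qHTS luciferase splicing reporter: luminescence rises when SMN2 exon 7 is included in transfected HEK293 cells. Compound exposure lasted 30-36 h at 37C, with 4.5 mM final sodium butyrate as control, followed by a ONE-Glo read.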
# NPC1 promoter act: NPC1 promoter activation. 320,000 tested, 2.4% active. Huh7 NPC1 promoter luciferase reporter, 24 h. Potency, µM (doses to about 9.22 µM), without a hit: top-dose activation, most hits filed as activators; further: % of control where 0% means no effect; nearly all actives have a fitted effect of over 60% in size
#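 Compounds in DMSO were transferred onto Huh7 NPC1-luciferase reporter cells pre-incubated 2 h; after 24 h at 37 °C, Amplite reagent was dispensed and luminescence recorded 10 min later.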
# KinaseGlo FLuc: counter-screen: inhibitors of Kinase-Glo firefly luciferase; Q27757; Kinase-Glo luciferase, ATP luminescence, 8 min; Potency, µM (highest dose often 38.3 µM), for inactives: at the highest dose activity change, negative = inhibition, most hits filed as inhibitors; 200,000 tested, 0.28% active; AID 1379; further: on the % scale 0 is the no-effect control and ±100 the full control effect; nearly all actives have a fitted effect of over 60% in size
#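 Substrate mix (final 50 mM imidazole pH 7.2, 50 mM KCl, 7 mM MgCl2, 10 uM ATP, 0.01% Tween 20, 0.05% BSA) plus pin-tool compound, then Kinase-Glo detection mix; 8 min ambient, luminescence read.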
# Rab9 promoter act: Rab9 promoter activation; Huh7 Rab9 promoter-luciferase reporter, luminescence, 24 h; Potency, µM (top dose mostly 9.22 µM), without a hit: at the top dose activation, negative = inhibition, hits mostly activators; 320,000 tested, 2.8% active; further: % of control where 0% means no effect; nearly all actives have a fitted effect of over 60% in size
#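 Huh7 reporter line, Rab9 promoter upstream of luciferase. Compound exposure 24 h at 37 °C in reduced-serum medium with 10% FBS. Read-out: luminescence.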
# * hit, by the source's call; ? = inconclusive; . = no result shown; [ ] = dose if it differs, or a comment. The call rests on the fitted dose curve; in most records, active means well fitted curve in the direction sought with a large enough effect; inconclusive means small, poorly fitted or top-dose-only effect, or another doubt; inactive means no such curve, though single readings can be large; an effect the other way counts as inactive or inconclusive. Potency means the concentration at half of the fitted maximal effect.
SMILES,ELG1 genotox,FLuc modulator,SMN2 splice enh,NPC1 promoter act,KinaseGlo FLuc,Rab9 promoter act
Fc1ccc(C(c2nnc(-c3ccccc3)o2)N2CCN(c3ccccc3)CC2)c(Cl)c1 (stereo not given),.,-7.2%,.,.,.,.
Cc1ccc(S(=O)(=O)Oc2ccc(N=Nc3ccc(-c4ccc(N=Nc5c(O)ccc6cc(S(=O)(=O)O)cc(S(=O)(=O)O)c56)c(C)c4)cc3C)cc2)cc1,.,.,-9.1%,.,.,.
CC(=O)c1ccc(Nc2nc3c(S(=O)(=O)c4ccccc4)nnn3c3ccc(Cl)cc23)cc1,.,0.6%,17.2%,.,.,.
NNC(=O)CSc1ncc(-c2ccccc2)[nH]1,7.6%,-3.5%,.,-4.7%,.,0.2%
O=C(Nc1cccc(Cl)c1)N1CCN(Cc2ccccc2)CC1,20.6µM*,15.1µM*,10µM*,?,-3.3%,?
O=C(NC(=S)NCc1ccccc1)c1ccc(Br)o1,7.4%,-6.2%,.,0.2%,.,-2.1%
CC(=O)c1ccc(S(=O)(=O)Nc2cccc(-c3ccc(N4CCCCC4)nn3)c2)cc1,.,1.51µM*,.,.,.,.
O=C(O)c1ccccc1/C=N/NC(=O)c1cc(-c2ccco2)nc2ccccc12,-1.5%,0.953µM*,.,-5.0%,.,13.5%
COc1ccc(-c2cc(C(=O)NCCc3ccc(S(N)(=O)=O)cc3)c3ccccc3n2)cc1,-16.5%,7.57µM*,-12.2%,4.3%,-14.7%,26.0%
COc1ccc(-n2nc3ccccc3n2)cc1,5.3%,?,6.9%,19.2%,-1.6%,28.4%
CCc1ccc(NC(=O)N(Cc2c[nH]c3ccccc23)C2CCCCCC2)cc1,.,-7.1%,5.01µM*,.,.,.
N/C(=N\OC(=O)c1ccc(Br)cc1)c1ccccc1,?,0.213µM*,?,3.16µM*,?,2.82µM*
CCc1ccc(NC(=O)COc2ccc(F)cc2C(=O)c2cnn(-c3ccccc3)c2)cc1,14.3%,10.7µM*,.,13.3%,.,?
COc1ccccc1C(=O)NNC(=S)NC(=O)c1sc2ccccc2c1Cl,2.2%,-12.8%,-1.3%[1.84 µM],-7.6%,-4.3%,-6.6%
Cc1ccc(/C=C\c2nccc3c2[nH]c2ccccc23)cc1,?,1.69µM*,?,?,-1.0%,?
O=S1(=O)N=C(Nc2nc3c(s2)CCCC3)c2ccccc21,?,0.849µM*,3.98µM*,2.51µM*,-13.1%,1.41µM*
CC(=O)Nc1ccc(/C(C)=N/NC(=O)c2ccc(CN3CCOCC3)cc2)cc1,1.0%,-0.2%,-42.6%,-3.1%,7.7%,-5.2%
COc1ccccc1C(=O)Nc1c(-c2ccccc2)nc2ccccn12,-7.8%,0.4%,.,-0.1%,.,-4.7%[1.84 µM]
COc1cccc(/C=N/Nc2ccc(S(=O)(=O)O)cc2)c1O,1.8%,?,-4.9%,-8.1%,?,-0.5%
CC(C)C(=O)Nc1ccc(NC(=O)c2ccccc2Cl)nc1,16.4µM*,21.3µM*,.,?,-1.0%,3.16µM*
COc1cc(OC)cc(C(=O)NC(=S)Nc2ccc3c4c(cccc24)CC3)c1,-2.3%,0.7%,-11.2%,-1.9%,4.3%,-1.4%
CCCNCc1nnc(-c2ccccc2Cl)o1,8.2%,-25.1%,24.5%,1.6%,14.7%,-0.2%
Cc1ccccc1OCc1nnc(SCC(=O)Nc2ccc(N3CCOCC3)c(Cl)c2)n1C,-1.2%,19µM*,-0.7%,3.9%,-0.6%,-2.1%
S=C(Nc1ccc(Br)cc1)N1CCN(C2CCCCC2)CC1,-1.4%,7.4%,-15.1%,-0.2%,3.2%,-8.9%
COc1ccc(C2Nc3ccccc3-c3nnc(SC)nc3O2)cc1C (stereo not given),.,-12.2%,3.5%,.,.,.
SMILES,ELG1 genotox,FLuc modulator,SMN2 splice enh,NPC1 promoter act,KinaseGlo FLuc,Rab9 promoter act
Cc1ccc(NC(=O)N2CCC(c3ccccc3)C2)cc1C (stereo not given),?,4.78µM*,12.6µM*,1.41µM*,-0.5%,0.794µM*
O=C(N/N=C/c1ccc2c(c1)OCO2)c1cc(-c2ccc(F)cc2)nc2ccccc12,1.3%,5.36µM*,-20.9%,-3.2%,-19.6%,-3.8%
O=c1[nH]c(-c2ccco2)nc2sc3c(c12)CCCC3,9.2µM*,3.01µM*,1µM*,2µM*,-10.8%,1.58µM*
O=C(CSc1ncn(-c2ccccc2)n1)Nc1nncs1,-0.5%,-6.9%,1.2%,3.6%,0.8%,-8.6%
Cc1ccc(NC(=S)NC(=O)C2CC2)c(C)c1,20.6µM*,15.1µM*,.,?,.,?
Cc1ccc(NC(=O)Cn2c(C)cc(C)c(C#N)c2=O)c(Cl)c1,-0.8%,-0.4%,1.5%,-2.2%,1.2%,-0.1%
c1ccc2sc(SCc3ccc(-c4nnco4)cc3)nc2c1,?,4.78µM*,12.6µM*,1.41µM*,-9.2%,3.16µM*
Cc1ccc(N=Nc2[nH]c3ccccc3c2O)cc1,?,?,12.6µM*,5.2%,-4.6%,19.4%
Cc1ccc(S(=O)(=O)c2nnn3c2nc(NCc2ccc4c(c2)OCO4)c2sccc23)cc1C,.,-5.5%,.,.,.,.
C/C(=N\NC(=O)COc1ccc(C)cc1C(C)C)c1cc2ccccc2o1,1.8%,3.38µM*,12.6µM*,19.3%,-4.4%,10.7%
CC12CCC(=O)N1C(C(=O)Nc1nc3ccc(Cl)cc3s1)CS2 (stereo not given),6.4%,?,.,1.0%,.,12.9%
COc1cccc([C@@H]2Oc3ccc(Br)cc3C[C@H]2OC(=O)NCCc2ccc(OC)c(OC)c2)c1,.,.,-0.7%,.,-2.1%,.
CCOc1ccc(C(=O)Nc2cccc(NC(=O)c3ccc(C(C)(C)C)cc3)c2)cc1Br,.,1.51µM*,?,.,.,.
Cc1ccc(/C=C2\SC(=S)N(CCCC(=O)Nc3ccccc3C(=O)O)C2=O)cc1,10.6%,3.8%,.,3.1%,.,-1.9%
Cc1cccc(OCC(=O)Nc2ccc3c(C)cc(=O)oc3c2)c1,8.1%,2.1%,-1.7%,-0.7%,-2.4%,-3.4%
CC1CCN(C(=O)COC(=O)c2ccc(Br)o2)CC1,?,23.9µM*,-3.0%,3.5%,-0.6%,3.5%
C1CCN=C(Nc2nc3c(s2)CCCC3)CC1,11.4%,?,10µM*,?,-0.7%,?
COc1ccc(-c2cc(=O)oc3c4c(ccc23)OCN(Cc2cccc(OC)c2)C4)cc1,.,-7.8%,-4.2%,.,.,.
Cc1nc(NC(=O)c2ccccc2)sc1-c1csc(Nc2ccc(F)cc2)n1,-11.5%,7.57µM*,-46.2%,-4.6%,-9.4%,-1.5%
Cc1ccc(NC(=O)c2ccc(S(=O)(=O)N3CCC(C)CC3)cc2)nc1,18.3µM*,?,.,-0.2%,.,-5.3%
COCCNC(=O)c1ccc(-n2c(=O)c(=O)[nH]c3ccccc32)cc1,.,.,.,.,-0.3%,.
CC(/C=N/Nc1nnc(C)c(=O)[nH]1)=C\c1ccccc1,15.2%,12µM*,?,?,-3.0%,?
COc1ccc(S(=O)(=O)NCCc2cn3ccsc3n2)cc1OC,.,-1.6%,.,.,.,.
Cc1ccc(NC(=O)c2nnn(CC(=O)Nc3ccc4c(c3)OCO4)c2N)cc1C,1.8%,5.36µM*,.,-1.5%,.,2.1%
O=C(COc1ccc2c(c1)CCC2)N1CCc2ccccc21,11.6µM*,5.36µM*,?,2.82µM*,-3.2%,1.12µM*
COc1ccc(C)cc1NC(=O)Cn1c(=O)n(Cc2nc(C)no2)c(=O)c2ccccc21,.,-0.4%,.,.,.,.
Clc1ccc(-c2nc(C3CCCCC3)no2)cc1,11.8%,4.78µM*,?,3.16µM*,-1.7%,3.16µM*
CC1CCCN(C(=O)CSc2c3c(nc4cc(Cl)ccc24)CCCC3)C1 (stereo not given),.,-15.5%,-18.5%,.,.,.
